{"source": "PubChem BioAssay", "note": "Calls of active or inactive are those of the source."}
{"target": "Homeobox protein Hox-A13 (Mus musculus) (UniProt Q62424)", "sequence (Q62424 whole entry, looked up)": "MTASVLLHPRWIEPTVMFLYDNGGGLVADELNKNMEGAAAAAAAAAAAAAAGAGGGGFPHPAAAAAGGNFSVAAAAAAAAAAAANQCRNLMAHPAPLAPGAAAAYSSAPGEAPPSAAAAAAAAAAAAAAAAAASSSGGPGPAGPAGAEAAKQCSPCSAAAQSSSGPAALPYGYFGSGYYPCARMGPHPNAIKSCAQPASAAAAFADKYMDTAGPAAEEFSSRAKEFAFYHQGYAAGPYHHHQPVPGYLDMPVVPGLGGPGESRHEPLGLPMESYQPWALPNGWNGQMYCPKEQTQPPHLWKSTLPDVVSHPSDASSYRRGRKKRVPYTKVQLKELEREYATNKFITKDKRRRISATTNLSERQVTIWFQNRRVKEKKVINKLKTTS", "experiment": "inhibitors of HoxA13-DNA binding, primary screen, biochemical, fluorescence polarization, labeled oligonucleotide (AID 1185)", "conditions": "15 min, higher = more signal, called active from +8 up or from −8 down"}
{"smiles": "CC(C)=CCCC(C)=CC(O)C1C=CC2C(=O)N(c3ccccc3)C(=O)C2N1Nc1ccc([N+](=O)[O-])cc1", "note": "(stereo unspecified)", "z-score": "-4.57 (inactive)"}
{"smiles": "COCCCNC(=O)[C@]1(Cc2ccccc2)N=C(c2ccc(OCCCO)cc2)O[C@@H]1c1ccccc1N=[N+]=[N-]", "z-score": "-4.42 (inactive)"}
{"smiles": "COCCOC(=O)N1C(=O)[C@@]2(c3cc(C#CCC(C(=O)OC)C(=O)OC)ccc31)[C@H](c1ccc(OCCO)cc1)N1[C@H](c3ccccc3)[C@H](c3ccccc3)OC(=O)[C@H]1[C@@H]2C(N)=O", "z-score": "-1.07 (inactive)"}
{"smiles": "CN(C)CCCN1C(=O)[C@@]2(Cc3ccccc31)c1ccccc1C(=O)N(Cc1ccccc1)[C@H]2c1ccc(CO)cc1", "z-score": "1.06 (inactive)"}
{"smiles": "CN(C)CCCCCCNC(=O)[C@@H]1C[C@@H]2C(=O)NCC(=O)N2[C@@H]1c1ccc(O)cc1", "z-score": "-1.63 (inactive)"}
{"smiles": "O=[N+]([O-])c1ccc(C[n+]2ccc(-c3ccc(CO)cc3)cc2)o1", "z-score": "-3.8 (inactive)"}
{"smiles": "COC(=O)[C@]1(Cc2ccccc2CN=[N+]=[N-])N=C(c2ccc(OCCCO)cc2)O[C@@H]1c1ccccc1", "z-score": "-4.62 (inactive)"}
{"smiles": "CCCCCCC#C[Si](O[C@H](c1ccccc1)c1cn(Cc2cccc(Cl)c2)nn1)(C(C)C)C(C)C", "z-score": "1.16 (inactive)"}
{"smiles": "CN1C(=O)C2C=CC(C(O)c3ccc(F)cc3)N(N3CCCCC3)C2C1=O", "note": "(stereo unspecified)", "z-score": "-7.46 (inactive)"}
{"smiles": "COc1ccc([Si](C)(C)[C@H]2[C@H](CC(=O)N3CCC[C@H]3CO)O[C@@]3(C(=O)N(Cc4ccc(N5C(=O)c6cccc7cccc5c67)cc4)c4ccccc43)[C@@H]2C)cc1", "z-score": "-3.9 (inactive)"}
{"smiles": "[N-]=[N+]=NCc1ccccc1[C@H]1OC(c2ccc(OCCCO)cc2)=N[C@@]1(Cc1ccccc1N=[N+]=[N-])C(=O)N1CCCCC1", "z-score": "-0.972 (inactive)"}
{"smiles": "O=C1c2ccccc2C(=O)C2CC([C@H]3Oc4ccccc4S(=O)(=O)N4CCC[C@@H]34)=CCC12", "note": "(stereo partly specified)", "z-score": "-1.77 (inactive)"}
{"smiles": "C[C@H]1ON(c2ccccc2)[C@@H](c2ccccc2)[C@@H]1C(=O)N1C(=O)OC[C@@H]1c1ccccc1", "z-score": "-2.12 (inactive)"}
{"smiles": "CN(C)C(=O)[C@@]1(CCC(=O)OC(C)(C)C)COC(c2ccc(OCCCO)cc2)=N1", "z-score": "-3.81 (inactive)"}
{"smiles": "Cc1ccc(S[C@]2(C(=O)O)CC(=O)N(C3CCCCC3)[C@@H]2c2ccc(CO)cc2)cc1", "z-score": "-3.31 (inactive)"}
{"smiles": "CC(C)CCC[C@@H](C)[C@H]1CC[C@@]2(C)C3=C(CC[C@]12C)[C@@]1(C)CC[C@H](OC(=O)c2ccc(N)cc2)C(C)(C)C1CC3", "note": "(stereo partly specified)", "z-score": "-1.09 (inactive)"}
{"smiles": "C=CC[C@@]1(C(=O)NCCN2CCOCC2)N=C(c2ccc(OCCCO)cc2)O[C@@H]1c1ccccc1", "z-score": "-6.6 (inactive)"}
{"smiles": "C=CCC(OC(C)=O)[C@@H]1[C@@H](N(Cc2cccc3ccccc23)C(=O)Cc2ccc(F)cc2)c2cc(OCCCO)ccc2N1C(=O)Cc1ccc(OC)cc1", "note": "(stereo partly specified)", "z-score": "-0.902 (inactive)"}
{"smiles": "COc1ccc(C#Cc2ccc3c(c2)[C@]2(C(=O)N3)[C@H](C(N)=O)[C@H]3C(=O)O[C@H](c4ccccc4)[C@H](c4ccccc4)N3[C@@H]2c2ccc(O)cc2)cc1", "z-score": "-0.559 (inactive)"}
{"smiles": "CCOC(=O)C1=CC[C@@H](c2ccc(N(CC)CC)cc2)N(S(=O)(=O)c2ccc(C)cc2)[C@H]1c1ccc([N+](=O)[O-])cc1", "z-score": "-1.99 (inactive)"}
{"smiles": "COC(=O)[C@@]1(Cc2ccc(F)cc2)[C@H]2c3cc(C(=O)N4CCCC4)n(Cc4ccccc4)c3C[C@H]2CN1C(=O)c1ccccc1", "z-score": "-3.98 (inactive)"}
{"smiles": "O=C1O[C@H](c2ccccc2)[C@H](c2ccccc2)N2[C@H]1[C@@H](C(=O)N1CCCCCCC1)[C@]1(C(=O)Nc3ccccc31)[C@H]2c1ccc(O)cc1", "z-score": "2.7 (inactive)"}
{"smiles": "COc1cc(NN2C(C(O)c3ccc(I)cc3)C=CC3C(=O)N(C)C(=O)C32)cc(OC)c1OC", "note": "(stereo unspecified)", "z-score": "-1.63 (inactive)"}
{"smiles": "C=CCC(OC(C)=O)[C@@H]1[C@@H](N(Cc2ccc(-c3ccccc3)cc2)C(=O)c2cccc3ccccc23)c2cc(OCCCO)ccc2N1C(=O)c1ccc2ccccc2n1", "note": "(stereo partly specified)", "z-score": "-1.42 (inactive)"}
{"smiles": "COC(=O)c1c(CC[C@@H](CO)NC(=O)N[C@@H](C)Cn2cc(C3(O)CCCC3)nn2)oc(C(C)=O)c1C(=O)OC", "z-score": "-1.93 (inactive)"}
{"smiles": "COC(=O)C(CC#Cc1ccc2c(c1)[C@]1(C(=O)N2)[C@H](c2ccc(O)cc2)N2[C@H](c3ccccc3)[C@H](c3ccccc3)OC(=O)[C@H]2[C@@H]1C(N)=O)C(=O)OC", "z-score": "0.452 (inactive)"}
